Data published in PubChem BioAssay AID588342 (National Center for Advancing Translational Sciences (NCATS), 2011).
The campaign covered roughly 360,000 compounds. About 25,000 (6.9%) were called active. Another 9% or so got no clear call; they are omitted. Calls follow the shape of the dose curve; as a rule, active = well fitted inhibition curve with a large enough effect; inconclusive = small, poorly fitted or top-dose-only effect; inactive = flat fitted curve, though single readings scatter. The entries come from a sample that favours actives as a whole.

biological target: Luciferin 4-monooxygenase (Photinus pyralis) (UniProt P08659); assay: qHTS profiling assay for firefly luciferase inhibitor/activator using purifed enzyme and Km concentrations of substrates (counterscreen for miR-21 project); conditions: purified FLuc, luminescence inhibition; series mostly up to 57.5 µM; activity change, negative = inhibition: at the top concentration; also: nearly all actives have a fitted effect of over 55% in size;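 as to activity change, negative = inhibition: plate controls were vehicle for no effect and reference inhibitor for full effect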
How it was run: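 Biochemical qHTS of compounds, final roughly 60 µM downward over six points, against 10 nM purified firefly luciferase using Km concentrations of substrates (10 uM D-luciferin, 10 uM ATP) in Tris acetate pH 7.5 buffer; luminescence output.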
Potency is read from the fitted curve at half-maximal effect.

Sequence of Luciferin 4-monooxygenase (Photinus pyralis) (P08659 whole entry, looked up): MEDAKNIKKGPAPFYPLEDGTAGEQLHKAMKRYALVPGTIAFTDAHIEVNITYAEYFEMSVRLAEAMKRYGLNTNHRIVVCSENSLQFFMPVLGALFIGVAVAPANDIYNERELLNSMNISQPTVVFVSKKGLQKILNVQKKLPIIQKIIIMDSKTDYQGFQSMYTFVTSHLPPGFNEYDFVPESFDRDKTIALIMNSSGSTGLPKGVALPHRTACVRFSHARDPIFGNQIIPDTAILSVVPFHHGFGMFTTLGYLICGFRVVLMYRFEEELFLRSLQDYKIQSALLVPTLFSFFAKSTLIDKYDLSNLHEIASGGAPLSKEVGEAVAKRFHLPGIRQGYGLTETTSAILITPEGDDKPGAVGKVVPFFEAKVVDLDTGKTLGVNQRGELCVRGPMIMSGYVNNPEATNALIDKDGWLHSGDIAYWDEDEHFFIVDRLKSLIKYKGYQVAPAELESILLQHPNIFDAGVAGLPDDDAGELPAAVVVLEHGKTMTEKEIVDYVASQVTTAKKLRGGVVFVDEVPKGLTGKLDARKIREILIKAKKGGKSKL

SMILES | activity change, negative = inhibition | Potency
CCc1nccn1S(=O)(=O)c1cc(Br)ccc1Br | -10.3% (inactive) | –
Cc1ccc(-n2cc3ccc([N+](=O)[O-])cc3n2)cc1 | – | 0.953 µM (active)
Cc1ccnc(N2C(=O)c3ccc([N+](=O)[O-])cc3C2=O)c1 | -0.44% (inactive) | –
O=C(CO/N=C/c1ccc(OC(F)F)cc1)NCc1ccc(F)cc1 | -10.7% (inactive) | –
COc1cccc2cc(C(N)=O)/c(=N\NC(=O)c3ccccc3)oc12 | – | 1.69 µM (active)
CCCc1cc(=O)[nH]c(SCc2cc(=O)oc3c(C)c(C)ccc23)n1 | -14.4% (inactive) | –
O=C(COc1ccc(Cl)cc1)N(Cc1ccco1)Cc1ccco1 | -19.8% (inactive) | –
CN(CC(=O)NCCc1ccc(F)cc1)CC(=O)Nc1ccc(F)c(F)c1F | 2.43% (inactive) | –
COc1ccc(OC)c(NC(=O)c2ccc3c(c2)CCN3S(C)(=O)=O)c1 | -2.22% (inactive) | –
COc1ccccc1OCCNC(=O)C(CCSC)NC(=O)COc1ccccc1 (stereo unspecified) | 0.951% (inactive) | –
Cn1c(=NC(=O)c2cnccn2)sc2ccccc21 | – | 4.78 µM (active)
Cc1cc(NC(=O)c2ccccc2C)no1 | – | 15.1 µM (active)
CCc1ccccc1NS(=O)(=O)c1ccc2nc(-c3ccccc3)[nH]c2c1 | -4.06% (inactive) | –
CC(C)C(C)NC(=O)COc1nc2ccccc2nc1N(C)C1CCCCC1 (stereo unspecified) | 0.505% (inactive) | –
O=C1CN(C(=O)Nc2ccccc2C(F)(F)F)C(c2ccccc2)c2c(sc3c2CCCC3)N1 (stereo unspecified) | -7.07% (inactive) | –
Cc1ccc(NC(=O)CN(C)C(=O)COC(=O)c2nccnc2N)cc1 | 3.32% (inactive) | –
Cc1ccc2nc(COc3cccc(NC(=O)Nc4ccc(C)c(Cl)c4)c3)cc(=O)n2c1 | -15.5% (inactive) | –
Cc1nn(CC(=O)O)c(=O)c2cc3cc(F)ccc3n12 | 2.27% (inactive) | –
Cc1ccc(-c2nc3ccccc3[nH]2)cc1N | – | 2.39 µM (active)
COc1cccc(-c2nnc(SCC(=O)N3CCC(C)CC3)o2)c1 | 3.58% (inactive) | –
COc1ccc(C(=O)CSc2nnc(NC(=O)C3CC(=O)N(c4cccc(OC)c4)C3)s2)cc1 (stereo unspecified) | 4.63% (inactive) | –
CCN(CC(=O)Nc1ccccc1C(=O)NC1CC1)Cc1cccs1 | 2.69% (inactive) | –
COc1cccc(CNCc2c(C(=O)O)n(Cc3ccc(C)cc3)c3cc(C)ccc23)c1OC | -2.43% (inactive) | –
COc1cc(OC)cc(C(=O)Nc2ccc3nc(Nc4cccc(C(F)(F)F)c4)cc(C)c3c2)c1 | -0.831% (inactive) | –
Cc1ccc(-n2c(C)cc(C(=O)CSc3nnc4ccccn34)c2C)cc1 | – | 2.13 µM (active)
Cc1ccc(C(=O)COc2cccc(NC(=O)c3ccco3)c2)cc1 | – | 23.9 µM (active)

SMILES | activity change, negative = inhibition | Potency
COc1cccc(C(=O)Nc2ccc(N3CCCC3)cc2)c1 | – | 4.26 µM (active)
C=CCNc1scc(-c2ccccc2)[n+]1CC=C | -2.24% (inactive) | –
O=C(COc1coc(CN2CCN(c3ccccc3)CC2)cc1=O)Nc1ccccc1F | -0.456% (inactive) | –
COc1ccc(N2C(=O)c3cccc4cccc(c34)C2=O)nn1 | -5.3% (inactive) | –
COc1ccc(C(=O)/C=C/Nc2ccccn2)cc1 | – | 0.107 µM (active)
C[N+]1(CCNC(=O)/C=N/O)CCCCC1 | 1.69% (inactive) | –
O=c1c2ccccc2nc2n1C(CSc1ccc(Cl)cc1)CN2 (stereo unspecified) | 4.01% (inactive) | –
COc1cccc(CNC(=O)c2cc(=O)[nH]c3ccc(S(=O)(=O)N4CCCCC4)cc23)c1 | 3.34% (inactive) | –
COc1cc(OC)c(N(C)C(=O)c2cc3c(=O)oc4ccccc4c3s2)cc1Cl | -0.794% (inactive) | –
COc1cccc(CNC(=O)CSc2c3c(nc4cc(Cl)ccc24)CCCC3)c1 | -4.18% (inactive) | –
CN(CC(=O)Nc1ccccc1F)S(=O)(=O)c1ccc2c(c1)c(=O)n(C)c(=O)n2C | -1.96% (inactive) | –
COc1ccc(C(=O)NC(=S)NNC(=O)c2c(-c3ccccc3)noc2C)cc1 | -0.585% (inactive) | –
CN1OC(COC(=O)c2ccc(Cl)cc2)CC1c1ccccc1 (stereo unspecified) | – | 19 µM (active)
Cc1nn(-c2ccccc2)c(-n2cccc2)c1C(=O)O | -0.636% (inactive) | –
CCNC(=O)CCc1nc(-c2ccc(C)cc2)no1 | -17.9% (inactive) | –
CC(C)C(=O)Nc1ccc2oc(=O)ccc2c1 | -0.984% (inactive) | –
O=C1c2ccccc2NC(c2ccc(-c3cccc(Cl)c3)o2)N1O (stereo unspecified) | – | 10.7 µM (active)
CC(C)c1ccc(NC(=O)c2ccc3c(O)c(S(=O)(=O)c4ccccc4)c(=O)[nH]c3c2)cc1 | – | 1.51 µM (active)
CCOc1ccccc1NC(=O)Cn1c(=O)n(Cc2ccco2)c(=O)c2sc3ccccc3c21 | 2.58% (inactive) | –
COCc1nnc(NC(=O)CS(=O)(=O)Cc2ccccc2)s1 | 0.467% (inactive) | –
COc1ccccc1C(=O)NC(=S)Nc1ccccc1N1CCCCC1 | 4.72% (inactive) | –
CCN(CC)C(=O)CSc1nc2ccccc2n1CC(=O)N1CCN(c2ccccc2OC)CC1 | 7.05% (inactive) | –
Cc1ccc(NC(=O)C2CC(=O)N(c3ccc4c(c3)OCCO4)C2)cc1S(=O)(=O)N1CCCCCC1 (stereo unspecified) | 2.14% (inactive) | –
COCCn1cnnc1SCC(=O)Nc1cccc(S(=O)(=O)N2CCCCC2)c1 | 3.11% (inactive) | –
O=C(CCS(=O)(=O)c1ccccc1Cl)Nc1ccc(S(=O)(=O)Nc2ncccn2)cc1 | -2.77% (inactive) | –
CC(=O)c1c(C)[nH]c(C(=O)COc2ccc3c(C)cc(=O)oc3c2)c1C | 5.31% (inactive) | –

SMILES | activity change, negative = inhibition | Potency
Cc1ccc(OCC(=O)Nc2ccc3oc(=O)ccc3c2)cc1C | -3.03% (inactive) | –
CC1(C)O[C@@H]2[C@H](O1)[C@@H](COS(=O)(=O)O)O[C@H]2n1ccc(=O)[nH]c1=O | 3.4% (inactive) | –
NC(=O)c1cc(-c2cccnc2)nc2ccc(Br)cc12 | -5.36% (inactive) | –
COc1ccc(/C=N/OCC(=O)N(Cc2ccccc2)c2ccccc2C(=O)O)cc1 | 1.35% (inactive) | –
Cc1cc(C(=O)OCC(=O)Nc2nnc(C(C)C)s2)c2ccccc2n1 | 3.05% (inactive) | –
CCC(=O)c1ccc(OCC(=O)N(CC)CC2COc3ccccc3O2)cc1 (stereo unspecified) | 11.9% (inactive) | –
CCc1ccc(-c2cc(C(=O)NN3CCN(C)CC3)c3ccccc3n2)cc1 | – | 2.69 µM (active)
O=C(O)CCn1c(O)c(C=C2N=c3ccccc3=N2)sc1=S | – | 1.07 µM (active)
CCC(C(=O)OC)n1cnc2c(oc3ccccc32)c1=O (stereo unspecified) | -18% (inactive) | –
COc1ccc(C(=O)NCc2nnc(SCCOc3ccccc3)n2C)cc1 | 0.822% (inactive) | –
Cc1c(C(=O)NCCCc2ccccc2)cccc1[N+](=O)[O-] | 3.72% (inactive) | –
COc1cccc(NC(=O)c2ccc3nc(CCc4ccccc4)oc3c2)c1 | – | 23.9 µM (active)
Cn1cc([N+](=O)[O-])c(C(=O)Nc2ccc3c(c2)OCCO3)n1 | – | 16.9 µM (active)
Cc1ccc(C(=O)NNC(=O)c2ccncc2)cc1S(=O)(=O)N1CCCCC1 | -0.932% (inactive) | –
CC(C)C(=O)Nc1c(O)c2ccccc2[nH]c1=O | -1.52% (inactive) | –
Cc1cc(N)n2nc(-c3ccc(C(C)(C)C)cc3)cc2n1 | – | 0.601 µM (active)
CCOC(=O)c1c(-c2ccc(-c3ccccc3)cc2)csc1NC(=O)CCC(=O)O | 0.422% (inactive) | –
Cc1nc2sc(C)c(C)n2c(=O)c1S(=O)(=O)NCCc1ccc(Cl)cc1 | -6.21% (inactive) | –
CCc1ccc(NC(=O)CCS(=O)(=O)c2cc3c(cc2Cl)NC(=O)CO3)cc1 | 0.0113% (inactive) | –
NC(=O)C1CCN(C(=O)c2ccc(-c3ccccc3)cc2)CC1 | 2.52% (inactive) | –
Cn1c(=O)n(C)c2cc(C(=O)Nc3ccc(Br)cc3)ccc21 | – | 15.1 µM (active)
Cc1ccc(-c2nn(-c3ccccc3)cc2CN(Cc2ccccc2)C(=O)CCC(=O)O)o1 | -0.788% (inactive) | –
CC(C)(C)c1ccc(S(=O)(=O)N2CCN(C(=O)c3cc(-c4ccc(Br)cc4)n[nH]3)CC2)cc1 | 0.458% (inactive) | –
NC(=O)C1CCN(C(=O)/C(=C/c2ccco2)NC(=O)c2ccccc2)CC1 | -1.25% (inactive) | –
Cc1ccc(Nc2nc(C)cc(C)c2C(N)=O)cc1 | -1.84% (inactive) | –
CCOCCCNC(=O)c1c(NC(=O)Cc2coc3c(C)c(C)ccc23)sc2c1CCC2 | -13.5% (inactive) | –

SMILES | activity change, negative = inhibition | Potency
Cc1cccc(NC(=O)c2nnn(CC(=O)Nc3ccc(C(C)C)cc3)c2N)c1C | 1.34% (inactive) | –
COc1cccc2c(N/N=C/c3ccco3)cc(C)nc12 | -6.22% (inactive) | –
COc1ccc(-c2nn3c(=O)cc(CN4CCN(C(=O)c5ccc(OC)c(OC)c5)CC4)nc3s2)cc1 | -1.63% (inactive) | –
COc1ccc2[nH]c(=S)cc(C)c2c1 | -15.8% (inactive) | –
CN(Cc1nc2ccc(F)cc2[nH]1)Cc1nc(CC2CC2)no1 | – | inactive
Cc1ccc(-c2noc(CC(c3ccccc3)c3ccccc3)n2)cc1 | 10.8% (inactive) | –
COc1cccc(NC(=O)N2C3CCCC2CC(NC(C)=O)C3)c1 (stereo unspecified) | 0.0264% (inactive) | –
COc1ccc2[nH]c3c(c2c1)CCN(C(=O)CCC1CCCC1)C3c1ccc(F)cc1 (stereo unspecified) | -0.437% (inactive) | –
O=C(N/N=C/c1cccnc1)c1ccc(NC(=O)c2ccc(F)cc2)cc1 | -5.04% (inactive) | –
Cc1ccc(-n2c(=O)c3cccnc3n2CC(=O)NCc2ccc(F)cc2)cc1C | -12.7% (inactive) | –
CC(=O)Nc1cccc(NC(=O)CSc2nccn2Cc2ccc3c(c2)OCO3)c1 | -7.66% (inactive) | –
CCOC(=O)c1nc(-c2ccc3c(c2)OCO3)[nH]c1C | – | 15.1 µM (active)
CN(CC(=O)Nc1cccc(C(F)(F)F)c1)S(=O)(=O)c1cccs1 | -12% (inactive) | –
Cc1cc(C)cc(NS(=O)(=O)c2cc3c(cc2C)NC(=O)CO3)c1 | -0.815% (inactive) | –
COC(=O)c1nc(NC(=O)c2ccc(F)cc2)n[nH]1 | -14.8% (inactive) | –
Cc1cc(C)cc(NC(=O)Cn2c(=O)c3ccccc3n3nncc23)c1 | 2.23% (inactive) | –
Cc1cc(Nc2ccc(Cl)cc2)nc(N2CCOCC2)n1 | -3.8% (inactive) | –
COc1cccc(C(=O)c2sc3nc(-c4ccccc4)cc(C(F)(F)F)c3c2N)c1 | -0.554% (inactive) | –
COC(=O)c1ccc(CSc2nc3ccccc3c(=O)n2-c2cccc(OC)c2)o1 | 1.87% (inactive) | –
CN(C(=O)C1CCOC1)c1nnc(-c2cccnc2)s1 (stereo unspecified) | 3.31% (inactive) | –
COc1cccc2cc(C(=O)NCc3ccc(C)cc3)c(=N)oc12 | – | 5.36 µM (active)
CN(C)CCN=c1cc(-c2ccccc2)oc2ccc(Cl)cc12 | – | 6.01 µM (active)
CCCNC(=O)c1ccccc1NC(=O)CSCc1ccc(OC)cc1 | 0.71% (inactive) | –
